Test results from article PMC5700166.
Residue numbers refer to the chain shown, from its start.

Columns and labels:
Assay in all cases: protein-binding microarray (PBM); PBM: ~300 nM protein, 6 mM HEPES pH 7.8, 80 mM KCl, 0.5 mM EDTA, 0.5 mM EGTA, 6% glycerol, 35 ng/ul poly-dIdC, 1% milk, 1 h, room temperature; Ap Aiptasia and Nv Nematostella (sea anemones) / Co Capsaspora / Aq Amphimedon (sponge) / Dm Drosophila / Hu human; RHD is the Rel homology domain; high values mean tight binding
Details in all cases: dsDNA, one strand shown
[1] = target: T1, GST-Ap-NF-kB RHD (Exaiptasia pallida (Aiptasia), UniProt A0A913YAJ5 2-422)
T1 sequence: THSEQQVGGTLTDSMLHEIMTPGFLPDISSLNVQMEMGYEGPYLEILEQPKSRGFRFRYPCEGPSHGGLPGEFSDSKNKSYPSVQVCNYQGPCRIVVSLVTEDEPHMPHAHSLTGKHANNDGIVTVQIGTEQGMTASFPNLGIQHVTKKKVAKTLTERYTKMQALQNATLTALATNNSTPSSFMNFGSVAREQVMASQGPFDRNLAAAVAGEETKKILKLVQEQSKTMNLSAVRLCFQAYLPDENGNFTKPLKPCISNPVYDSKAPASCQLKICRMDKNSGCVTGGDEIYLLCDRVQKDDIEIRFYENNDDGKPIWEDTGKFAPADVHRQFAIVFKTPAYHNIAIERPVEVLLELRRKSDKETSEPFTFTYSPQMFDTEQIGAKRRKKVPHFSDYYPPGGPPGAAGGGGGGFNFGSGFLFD

[2] = target: T2, GST-Nv-NF-kB (Cys allele) (Nematostella vectensis, UniProt E5G601 2-411)
T2 sequence: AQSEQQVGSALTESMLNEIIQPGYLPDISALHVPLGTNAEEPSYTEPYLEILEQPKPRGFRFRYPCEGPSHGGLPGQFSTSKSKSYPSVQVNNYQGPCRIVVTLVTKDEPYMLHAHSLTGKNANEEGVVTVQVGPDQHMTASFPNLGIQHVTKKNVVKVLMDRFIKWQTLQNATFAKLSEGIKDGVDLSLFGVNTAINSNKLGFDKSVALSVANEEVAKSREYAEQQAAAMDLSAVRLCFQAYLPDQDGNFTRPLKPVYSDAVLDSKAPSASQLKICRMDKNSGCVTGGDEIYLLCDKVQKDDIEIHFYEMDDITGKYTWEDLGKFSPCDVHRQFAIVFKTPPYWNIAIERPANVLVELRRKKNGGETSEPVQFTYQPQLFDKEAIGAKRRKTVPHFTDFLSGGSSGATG

[3] = target: T3, GST-Nv-NF-kB (Ser allele) (Nematostella vectensis, UniProt A7UNT2 2-411)
T3 sequence: T2 sequence with Q21R, C66S, S207N, E215Q, V217A, E225K, A268E, D399E

[4] = target: T4, GST-Co-NF-kB (Capsaspora owczarzaki, UniProt F1ARL5 200-546)
T4 sequence: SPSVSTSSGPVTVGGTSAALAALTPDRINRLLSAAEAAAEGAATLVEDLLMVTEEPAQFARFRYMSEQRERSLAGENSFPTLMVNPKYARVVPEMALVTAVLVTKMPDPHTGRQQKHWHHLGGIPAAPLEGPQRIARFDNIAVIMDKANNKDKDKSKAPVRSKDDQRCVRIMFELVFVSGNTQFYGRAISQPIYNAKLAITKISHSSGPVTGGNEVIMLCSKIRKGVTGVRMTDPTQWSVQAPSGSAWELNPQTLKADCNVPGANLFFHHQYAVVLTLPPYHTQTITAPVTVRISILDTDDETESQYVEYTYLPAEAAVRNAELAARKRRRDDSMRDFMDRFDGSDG

[5] = target: T5, GST-Dm-Relish (Drosophila melanogaster, UniProt Q94527 99-473)
T5 sequence: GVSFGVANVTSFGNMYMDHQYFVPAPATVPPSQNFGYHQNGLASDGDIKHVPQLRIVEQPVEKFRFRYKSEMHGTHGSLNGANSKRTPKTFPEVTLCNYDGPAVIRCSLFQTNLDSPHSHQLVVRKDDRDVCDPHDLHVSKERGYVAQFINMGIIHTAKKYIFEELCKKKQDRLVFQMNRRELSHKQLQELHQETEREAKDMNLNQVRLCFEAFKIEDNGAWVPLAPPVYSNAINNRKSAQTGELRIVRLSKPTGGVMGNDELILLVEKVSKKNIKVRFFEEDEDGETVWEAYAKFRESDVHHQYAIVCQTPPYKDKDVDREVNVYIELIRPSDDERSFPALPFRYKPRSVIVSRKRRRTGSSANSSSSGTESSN

[6] = target: T6, GST-Aq-NF-kB (Amphimedon queenslandica, UniProt A9Y5G7 2-389)
T6 sequence: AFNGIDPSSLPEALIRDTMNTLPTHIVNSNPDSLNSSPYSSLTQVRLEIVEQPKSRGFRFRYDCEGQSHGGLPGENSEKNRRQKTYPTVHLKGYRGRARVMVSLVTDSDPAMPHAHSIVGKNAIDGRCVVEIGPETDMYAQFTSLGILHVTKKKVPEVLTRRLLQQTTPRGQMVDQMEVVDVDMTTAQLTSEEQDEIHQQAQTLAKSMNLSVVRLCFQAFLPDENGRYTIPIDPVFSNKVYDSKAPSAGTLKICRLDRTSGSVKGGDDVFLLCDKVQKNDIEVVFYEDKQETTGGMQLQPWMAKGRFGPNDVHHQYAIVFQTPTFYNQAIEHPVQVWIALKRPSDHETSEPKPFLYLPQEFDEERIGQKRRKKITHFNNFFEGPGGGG

[7] = target: GST-Hu-p50 (Homo sapiens, UniProt P19838 7-356)
Chain of GST-Hu-p50 (P19838 7-356): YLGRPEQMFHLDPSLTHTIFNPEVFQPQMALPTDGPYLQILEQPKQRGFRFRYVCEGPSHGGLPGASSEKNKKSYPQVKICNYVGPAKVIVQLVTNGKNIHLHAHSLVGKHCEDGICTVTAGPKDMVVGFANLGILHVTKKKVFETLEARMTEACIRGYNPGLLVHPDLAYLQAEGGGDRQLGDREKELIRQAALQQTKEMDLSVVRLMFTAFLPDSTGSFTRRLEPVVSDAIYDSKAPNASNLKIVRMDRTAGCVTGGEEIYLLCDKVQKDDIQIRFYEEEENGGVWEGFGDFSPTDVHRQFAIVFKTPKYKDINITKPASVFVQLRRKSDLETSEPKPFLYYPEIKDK

Sequence	binding signal [1]	binding signal [2]	binding signal [3]	binding signal [4]	binding signal [5]	binding signal [6]	binding signal [7]
CCGATTAACATCAAAATTTTCCCTGATGTTAATCGGGTCTTGATTCGCTTGACGCTGCTG	5.5 z-score	8.54 z-score	10.1 z-score	6.32 z-score	5.19 z-score	7.04 z-score	5.99 z-score
CCGATTAACATCAAAAAGCCCCCTGATGTTAATCGGGTCTTGATTCGCTTGACGCTGCTG	7.94 z-score	9.31 z-score	7.92 z-score	3.86 z-score	9.41 z-score	8.57 z-score	7.23 z-score
CCGATTAACATCACGGTTTCCCCTGATGTTAATCGGGTCTTGATTCGCTTGACGCTGCTG	7.03 z-score	7.64 z-score	9.99 z-score	7.67 z-score	5.09 z-score	5.42 z-score	5.88 z-score
CCGATTAACATCACAAACTCCCCTGATGTTAATCGGGTCTTGATTCGCTTGACGCTGCTG	7.26 z-score	5.84 z-score	7.23 z-score	4.83 z-score	5.81 z-score	5.35 z-score	5.66 z-score
CCGATTAACATCAGGGGAATACATGATGTTAATCGGGTCTTGATTCGCTTGACGCTGCTG	6.98 z-score	8.02 z-score	7.97 z-score	6.18 z-score	6.02 z-score	5.87 z-score	5.42 z-score
CCGATTAACATCAGGGGAACTACTGATGTTAATCGGGTCTTGATTCGCTTGACGCTGCTG	6.92 z-score	6.99 z-score	7.41 z-score	5.65 z-score	9.35 z-score	6.91 z-score	5.5 z-score
CCGATTAACATCAGGGAATGCCCTGATGTTAATCGGGTCTTGATTCGCTTGACGCTGCTG	5.58 z-score	7.18 z-score	4.19 z-score	1.43 z-score	7.7 z-score	7.91 z-score	3.67 z-score
CCGATTAACATCACGGGGGAATATGATGTTAATCGGGTCTTGATTCGCTTGACGCTGCTG	8.53 z-score	7.14 z-score	7.03 z-score	10.6 z-score	4.66 z-score	5.84 z-score	6.21 z-score
CCGATTAACATCAGGGGGGGCTATGATGTTAATCGGGTCTTGATTCGCTTGACGCTGCTG	4.3 z-score	3.34 z-score	3.58 z-score	5.06 z-score	4.12 z-score	4.07 z-score	4.09 z-score
CCGATTAACATCAGGAAGCCCCCTGATGTTAATCGGGTCTTGATTCGCTTGACGCTGCTG	6.62 z-score	5.72 z-score	3.93 z-score	1.49 z-score	7.8 z-score	7.03 z-score	5.74 z-score
CCGATTAACATCAAGGGGGGGTGTGATGTTAATCGGGTCTTGATTCGCTTGACGCTGCTG	4.34 z-score	2.8 z-score	3.53 z-score	4.12 z-score	4.4 z-score	3.77 z-score	4.28 z-score
CCGATTAACATCACCCCACCCCCTGATGTTAATCGGGTCTTGATTCGCTTGACGCTGCTG	3.67 z-score	2.66 z-score	3.49 z-score	3.94 z-score	4.21 z-score	3.4 z-score	3.36 z-score
CCGATTAACATCAGGGATTTTACTGATGTTAATCGGGTCTTGATTCGCTTGACGCTGCTG	3.97 z-score	3.99 z-score	2.96 z-score	2.36 z-score	7.1 z-score	5.29 z-score	3.96 z-score
CCGATTAACATCACTTTTTCCCCTGATGTTAATCGGGTCTTGATTCGCTTGACGCTGCTG	6.12 z-score	7.44 z-score	9.65 z-score	10.6 z-score	3.45 z-score	4.94 z-score	5.64 z-score
CCGATTAACATCAGGGGGTAAGATGATGTTAATCGGGTCTTGATTCGCTTGACGCTGCTG	3.96 z-score	3.13 z-score	3.97 z-score	5.47 z-score	1.62 z-score	3.34 z-score	3.07 z-score
CCGATTAACATCAGGGAGTTTTATGATGTTAATCGGGTCTTGATTCGCTTGACGCTGCTG	5.33 z-score	7.35 z-score	6.78 z-score	2.72 z-score	5.65 z-score	6.93 z-score	5.8 z-score
CCGATTAACATCAGAAAGCCCCCTGATGTTAATCGGGTCTTGATTCGCTTGACGCTGCTG	6.56 z-score	7.59 z-score	5.42 z-score	2.16 z-score	7.39 z-score	6.98 z-score	6.29 z-score
CCGATTAACATCAAGGGGAATACTGATGTTAATCGGGTCTTGATTCGCTTGACGCTGCTG	8.04 z-score	9.26 z-score	8.56 z-score	6.16 z-score	6.38 z-score	6.62 z-score	6.33 z-score
CCGATTAACATCAGAAACTCCCCTGATGTTAATCGGGTCTTGATTCGCTTGACGCTGCTG	8.69 z-score	7.68 z-score	7.84 z-score	5.37 z-score	7.08 z-score	7.47 z-score	6.42 z-score
CCGATTAACATCAGCAATTTCCCTGATGTTAATCGGGTCTTGATTCGCTTGACGCTGCTG	3.13 z-score	4.55 z-score	5.81 z-score	3.47 z-score	1.78 z-score	3.79 z-score	3.52 z-score
CCGATTAACATCAAGCACCCCCCTGATGTTAATCGGGTCTTGATTCGCTTGACGCTGCTG	5 z-score	3.3 z-score	3.81 z-score	3.39 z-score	4.97 z-score	4.27 z-score	4.29 z-score
CCGATTAACATCAATTTTCCCACTGATGTTAATCGGGTCTTGATTCGCTTGACGCTGCTG	2.82 z-score	3.99 z-score	4.57 z-score	4.54 z-score	1.33 z-score	3.35 z-score	3.37 z-score
CCGATTAACATCAATGGGATTTCTGATGTTAATCGGGTCTTGATTCGCTTGACGCTGCTG	2.83 z-score	2.72 z-score	2.22 z-score	1.38 z-score	5.37 z-score	2.47 z-score	2.6 z-score
CCGATTAACATCAGGATTCCCCATGATGTTAATCGGGTCTTGATTCGCTTGACGCTGCTG	9.56 z-score	9.44 z-score	8.33 z-score	6.71 z-score	8.76 z-score	6.46 z-score	5.89 z-score
